Compound activity from PubChem BioAssay.
Most compounds without a hit are left out; they make up all but 3% or so of the library.
SENP7 inh: blocks the human protease SENP7. recombinant SENP7, Z-RLRGG-aminoluciferin luminescence, 40 min. inhibition, % at 5 µM. Q9BQF6. AID 434973. actives 1.5% (n = 330,000);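 active = inhibition above about 50% at the single test dose, limit read from the data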
PPC-1+TRAIL kill: compounds killing PPC-1 cancer cells with TRAIL present (potentiator screen, no TRAIL-free arm). PPC-1 cells + TRAIL, ATPLite viability luminescence. cell killing (% activity), % at 4 µM or 5 µM. actives 0.41% (n = 220,000);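 active = cell killing above 50% in the first pass at 4 µM, then a duplicate retest at 5 µM averaging 50% or more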
SENP6 inh: SENP6 protease inhibition; inhibition, % at 10 µM; Q9GZR1; Recombinant SENP6 catalytic domain, aminoluciferin luminescence; actives 1.8% (n = 330,000); AID 2599;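 active = inhibition above about 50% at the single tested dose, limit read from the data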
SENP8 block-1: SENP8 protease inhibition. AID 2540. purified SENP8, Z-RLRGG-aminoluciferin cleavage, luminescence. inhibition, % at 10 µM. actives 1.2% (n = 330,000). Q96LD8; in the data active = inhibition above about 50%
Target sequence (Q96LD8 whole entry, looked up): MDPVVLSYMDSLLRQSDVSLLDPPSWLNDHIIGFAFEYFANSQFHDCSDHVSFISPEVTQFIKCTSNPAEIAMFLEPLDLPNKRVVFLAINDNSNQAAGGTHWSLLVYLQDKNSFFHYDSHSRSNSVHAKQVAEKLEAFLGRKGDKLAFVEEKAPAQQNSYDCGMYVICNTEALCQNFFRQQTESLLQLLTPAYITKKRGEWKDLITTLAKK
TRAIL sens C8: caspase-8 TRAIL sensitization; actives 1% (n = 360,000); inhibition (viability loss, TRAIL sensitization), % at 10 µM; AID 624354; NB7+C8 cells + TRAIL, ATPlite viability luminescence;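 active = compounds causing at least 50% loss of cell viability in the single-dose screen, relative to plate controls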
SENP8 block-2: blocks human SENP8 cleavage of Nedd8 substrate; recombinant SENP8, Nedd8 substrate fluorescence; actives 0.64% (n = 360,000); inhibition, % at 20 µM; Q96LD8; AID 602440; in the data active = inhibition mostly above about 40%, no sharp cut-off; inactive = mostly below about 27%
SENP8 confirm: confirmation of human SENP8 protease inhibitors; shares compounds with SENP7 inh; Recombinant SENP8, Z-RLRGG-aminoluciferin luminescence, 60 min; inhibition, % at 12.5 µM; actives 40% (n = 6,200);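 active = mean inhibition across replicates above about 50%, limit read from the data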
SENP6 conf: human SENP6 inhibition, confirmed. shares compounds with SENP7 inh. recombinant SENP6, Z-RLRGG-aminoluciferin luminescence. inhibition, % at 12.5 µM. actives 58% (n = 6,200). AID 488915
SENP7 conf: confirmation of human SENP7 protease inhibitors; shares compounds with SENP7 inh; recombinant SENP7, Z-RLRGG-aminoluciferin luminescence, 40 min; inhibition, % at 12.5 µM; actives 69% (n = 6,200); AID 488917
Casp3 SENP sel: selectivity test for SENP inhibitors: human caspase-3 inhibition; shares compounds with SENP7 inh; purified caspase-3, Z-DEVD-aminoluciferin luminescence, 60 min; inhibition, % at 12.5 µM; actives 60% (n = 6,200); AID 488918;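 active = mean inhibition above about 50%, limit read from the data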
Target sequence (P42574 28-227 limits assumed): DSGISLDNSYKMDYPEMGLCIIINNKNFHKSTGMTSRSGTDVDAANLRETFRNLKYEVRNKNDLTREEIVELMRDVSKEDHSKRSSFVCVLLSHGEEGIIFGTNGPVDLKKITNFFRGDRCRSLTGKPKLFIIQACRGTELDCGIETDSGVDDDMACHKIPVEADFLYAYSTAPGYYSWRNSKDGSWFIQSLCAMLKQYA
SENP luc ctr: counter-screen for SENP inhibitors: luminescence interference | shares compounds with SENP7 inh | Pre-incubated SENP8/Z-RLRGG-aminoluciferin, luciferase luminescence interference | inhibition, % at 12.5 µM | actives 39% (n = 6,200) | AID 488919;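 active = mean inhibition above about 50% when retested at one dose, limit read from the data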
Hits are given with their value; . = inactive; / = no result shown.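 Rule for the calls, unless noted: active = mean inhibition above about 50% in the one-dose retest (limit read from the data); inactive = the rest.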

SMILES | SENP7 inh | PPC-1+TRAIL kill | SENP6 inh | SENP8 block-1 | TRAIL sens C8 | SENP8 block-2 | SENP8 confirm | SENP6 conf | SENP7 conf | Casp3 SENP sel | SENP luc ctr
Cc1nnc(N2C(=O)C(O)=C(C(=O)c3ccco3)C2c2ccc(F)cc2)s1 (stereo not given) | . | . | . | . | . | . | / | / | / | / | /
O=[N+]([O-])c1ccccc1N/N=C\c1ccccc1Cl | 97.1 | . | 91.3 | 84.2 | . | . | . | . | . | 55.6 | .
C=CCn1c(SCC(=O)NC(=O)NC)nnc1C1CCCCC1 | . | . | . | . | . | . | / | / | / | / | /
COc1ccc(C(=O)Nc2ccc(Cl)c(Cl)c2)c(OC)n1 | 51.3 | . | . | . | . | . | . | . | . | . | .
COc1ccc2nc(NC(=O)c3ccco3)sc2c1 | 93 | / | 88 | 87 | 67 | . | 93 | 93 | 101 | 94 | 79
CC(=O)Nc1cc(-c2ccccc2N(C)C)cn2c(-c3cccc(C(F)(F)F)c3)cnc12 | / | / | / | / | . | . | / | / | / | / | /
CS(=O)(=O)N(CC(=O)N1CCN(Cc2ccccc2)CC1)c1cccc([N+](=O)[O-])c1 | . | / | . | . | . | . | / | / | / | / | /
COc1cc(/C=N/Nc2nc(N3CCCC3)nc(N3CCCC3)n2)ccc1O | . | . | . | . | . | . | / | / | / | / | /
CC(C)CNC(=S)NNC(=O)c1csc2c1CCCC2 | 50 | . | . | . | . | . | . | . | . | . | .
Cc1ccc(S(=O)(=O)/N=C(/NC(=S)Nc2ccccc2)c2ccccc2)cc1 | . | . | 73.6 | . | . | . | 67.2 | 65.4 | 85.8 | . | .
CSc1ccc(/C=N/NC(=O)CNc2ccc3ccccc3c2)cc1 | . | . | . | . | . | . | / | / | / | / | /
O=C(O)c1ccc(NC2=C/C(=N/S(=O)(=O)c3ccccc3)c3ccccc3C2=O)cc1 | 60 | . | 93 | 87 | . | 61 | 95 | 98 | 92 | . | .
COc1cccc2sc(Nc3nnc(-c4ccccc4Cl)o3)nc12 | . | . | . | . | . | . | / | / | / | / | /
COc1ccccc1Nc1cc2cc(Br)ccc2c(=O)[nH]1 | 96 | / | 98 | 97 | . | . | 86 | 97 | 94 | 86 | .
CCOC(=O)c1ccc[n+](CC(=O)Nc2cc(C(F)(F)F)ccc2Cl)c1 | . | . | . | . | . | . | / | / | / | / | /
COCCC(C(=O)Oc1c(C(C)(C)C)cc(C)cc1C(C)(C)C)c1ccccc1 (stereo not given) | . | / | . | . | . | . | / | / | / | / | /
Oc1c(Cl)cc(Cl)cc1C=Nc1cc(C(F)(F)F)ccc1N1CCc2ccccc2C1 | 99 | . | . | 96 | 53 | . | 94 | 96 | 102 | 95 | 62
C=C(C)Cn1c(N2CCC(Cc3ccccc3)CC2)nc2c1c(=O)[nH]c(=O)n2C | . | . | 97.6 | 81.0 | . | . | . | . | . | . | .
O=C(O)/C=C/C(=O)Nc1ccc2c(c1)C(=O)c1ccccc1C2=O | 53 | . | 78 | . | . | . | 73 | 67 | 85 | . | 79
CN(CCO)c1nc(N)c2c(N)nc3c(c2c1C#N)CC(=O)N3C1CCCC1 | 96 | . | 91 | 96 | / | / | . | . | . | . | .
CCCCNc1nc(N)nc(-c2cc(Cl)ccc2O)n1 | 54.2 | . | 70.2 | . | . | . | . | 55.5 | 85.7 | . | .
COc1cccc(NC(=O)c2cccc(Cl)c2)c1 | 77 | / | 83 | 77 | . | . | 81 | 79 | 95 | 83 | 81
O=C(COc1coc(CN2CCc3ccccc3C2)cc1=O)Nc1ccc(F)cc1F | . | / | . | . | . | . | / | / | / | / | /
O=C(Nc1nnc(-c2ccco2)s1)c1ccccc1 | . | . | 68 | . | . | . | . | 54 | 85 | 77 | .
CCCCCC(=O)NNC(=O)Nc1ccccc1 | . | . | . | . | . | . | / | / | / | / | /
SMILES | SENP7 inh | PPC-1+TRAIL kill | SENP6 inh | SENP8 block-1 | TRAIL sens C8 | SENP8 block-2 | SENP8 confirm | SENP6 conf | SENP7 conf | Casp3 SENP sel | SENP luc ctr
COc1ccc(NC(=O)c2cnn(-c3ccccc3)c2C)cc1 | 90 | / | 90 | 80 | . | . | . | 82 | 97 | 92 | 56
CCN1CCN(C(=O)c2cc(COc3ccc(F)c(F)c3)on2)[C@@H](C)C1=O | / | / | / | / | . | . | / | / | / | / | /
N#Cc1ccc(OCc2ccc(C(=O)O)o2)cc1 | . | / | . | . | . | . | / | / | / | / | /
CC12CCC(=O)C=C1C(F)CC1C2C(O)CC2(C)C1CCC2(O)C(=O)CO (stereo not given) | / | / | / | / | . | . | / | / | / | / | /
C=CC[n+]1c(/C=C/c2ccc(OC(C)=O)c(OC)c2)ccc2ccccc21 | . | / | . | . | . | . | / | / | / | / | /
CCOc1ccc(NC(=O)Nc2cccs2)cc1 | 73 | . | . | 67 | 51 | . | . | 72 | 95 | 85 | 82
CC1=N/C(=C/c2cc(Br)cc(Br)c2O)C(=O)O1 | . | / | . | . | . | . | / | / | / | / | /
COc1ccccc1NC(=O)Cn1c(CCC(=O)O)ccc1-c1ccccc1 | . | . | . | . | . | . | / | / | / | / | /
Cc1ccccc1NC(=O)CN1C(=O)NC2(CCCCCCC2)C1=O | . | / | . | . | . | . | / | / | / | / | /
C=C(C)C(=O)Nc1cccc(C2=NOC3(C2)C[C@H](C(N)=O)N(C(=O)/C=C/C)C3)c1 (stereo not given in full) | . | . | . | . | . | . | / | / | / | / | /
O=C(C1CCC1)N1CCc2cc(S(=O)(=O)NC3CCCc4ccccc43)ccc21 (stereo not given) | 97 | . | . | . | . | . | . | . | . | . | .
Cc1cc(=O)[nH]c(N/N=C/c2cc(C)n(-c3ccccc3)c2C)n1 | . | . | 66 | . | . | . | 66 | 64 | 87 | 76 | .
COc1ccc2nc(NC(=O)Nc3ccccc3)sc2c1 | 85 | . | 68 | . | 59 | . | . | . | 91 | 52 | .
CCNC(=S)NNC(=O)c1cc(-c2cccc(OC)c2)nc2ccccc12 | . | 51 | 57 | . | . | . | 64 | 60 | 79 | 85 | 71
CC(C)(C)OC(=O)NCc1ccc(CNC(=O)c2nc[nH]c2C(=O)NCc2ccc(CNC(=O)OC(C)(C)C)cc2)cc1 | . | / | . | . | . | . | / | / | / | / | /
Cc1noc(C)c1C(=O)OCC(=O)/C=C1/N(C)c2ccccc2C1(C)C | / | / | / | / | . | . | / | / | / | / | /
Cc1cc(-n2c(C)cc(C(=O)COc3ccc(F)c(F)c3)c2C)no1 | . | / | 64 | . | . | . | 60 | 59 | 81 | . | .
O=C(COC(=O)C1CCCCC1)Nc1cc([N+](=O)[O-])ccc1F | . | . | . | . | . | . | / | / | / | / | /
COc1cccc2sc3cc(NCc4ccc5c(c4)OCO5)ccc3c(=O)c12 | 58.2 | / | . | . | . | . | . | . | . | . | .
O=C(c1cc(-c2ccc(Br)cc2)on1)N1CCCC1 | . | / | 55.0 | . | . | . | . | . | . | . | .
N#C/C(=C/c1cccs1)c1nc2ccccc2[nH]1 | 57 | . | . | . | . | . | . | . | 84 | 58 | .
